For some assays here: Entries with a potency or affinity are not part of this list.
Experiments:
Set-up in all cases: scale not given: direction of the effect not stated beside the values
[1] = molecular target: Protein translocase subunit SecA (Escherichia coli (strain K12)) (UniProt P10408); assay: Assay to Identify E. coli SecA ATPase Inhibitors; type: functional; conditions: 30 µM
[2] = molecular target: T1, Ubiquitin-activating enzyme e1, putative (Leishmania donovani (strain BPK282A1)) (UniProt E9BSI1); assay: Leishmania donovani Ubiquitin Activating Enzyme (LdE1); type: functional; conditions: 30 µM
T1 sequence (whole entry): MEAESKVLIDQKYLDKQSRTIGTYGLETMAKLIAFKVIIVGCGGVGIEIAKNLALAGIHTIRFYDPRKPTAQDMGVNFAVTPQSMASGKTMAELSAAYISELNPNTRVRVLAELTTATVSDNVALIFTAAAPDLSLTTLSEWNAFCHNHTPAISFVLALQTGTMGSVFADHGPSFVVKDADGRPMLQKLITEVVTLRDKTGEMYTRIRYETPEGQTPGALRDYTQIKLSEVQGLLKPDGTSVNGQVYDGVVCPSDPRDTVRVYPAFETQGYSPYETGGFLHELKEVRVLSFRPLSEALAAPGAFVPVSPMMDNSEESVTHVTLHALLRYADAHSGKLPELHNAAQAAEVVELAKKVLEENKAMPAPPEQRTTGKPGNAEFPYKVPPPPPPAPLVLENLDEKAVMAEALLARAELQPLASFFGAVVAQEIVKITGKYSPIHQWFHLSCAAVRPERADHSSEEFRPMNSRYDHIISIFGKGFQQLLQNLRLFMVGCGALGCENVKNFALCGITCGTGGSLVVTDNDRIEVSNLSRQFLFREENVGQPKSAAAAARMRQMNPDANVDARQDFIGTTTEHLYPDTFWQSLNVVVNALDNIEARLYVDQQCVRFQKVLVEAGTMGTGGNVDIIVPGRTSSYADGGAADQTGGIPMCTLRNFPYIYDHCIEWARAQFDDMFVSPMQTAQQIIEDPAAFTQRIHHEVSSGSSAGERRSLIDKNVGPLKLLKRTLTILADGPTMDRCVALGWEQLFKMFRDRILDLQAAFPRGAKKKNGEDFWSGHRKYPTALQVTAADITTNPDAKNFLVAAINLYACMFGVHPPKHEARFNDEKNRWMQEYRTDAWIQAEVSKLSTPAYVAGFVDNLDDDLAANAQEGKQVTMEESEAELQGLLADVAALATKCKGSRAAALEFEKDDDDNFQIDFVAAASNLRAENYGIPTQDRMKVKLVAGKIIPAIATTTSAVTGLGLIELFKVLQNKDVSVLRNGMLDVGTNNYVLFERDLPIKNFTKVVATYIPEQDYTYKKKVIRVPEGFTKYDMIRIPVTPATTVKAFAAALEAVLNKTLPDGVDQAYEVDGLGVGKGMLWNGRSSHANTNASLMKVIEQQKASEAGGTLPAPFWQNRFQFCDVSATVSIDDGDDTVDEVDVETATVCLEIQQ

[3] = molecular target: Sialic acid-binding Ig-like lectin 9 (Homo sapiens) (UniProt Q9Y336); assay: Hs-Siglec9 ALPHAscreen SOP 20170721; conditions: 10 µM
Trypanosoma cruzi = assay: Trypanosoma cruzi phosphomannomutase and mannose-1-phosphate guanylyltransferase assay; type: functional; conditions: 10 µM
[4] = molecular target: T2, Arginase-2, mitochondrial (Homo sapiens) (UniProt P78540); assay: in vitro enzyme assay to detect the production of urea directly proportional to the activity of Arginase II; type: functional; conditions: 33.3 µM; further: in the data most compounds retested in dose-response had high values
T2 sequence (whole entry): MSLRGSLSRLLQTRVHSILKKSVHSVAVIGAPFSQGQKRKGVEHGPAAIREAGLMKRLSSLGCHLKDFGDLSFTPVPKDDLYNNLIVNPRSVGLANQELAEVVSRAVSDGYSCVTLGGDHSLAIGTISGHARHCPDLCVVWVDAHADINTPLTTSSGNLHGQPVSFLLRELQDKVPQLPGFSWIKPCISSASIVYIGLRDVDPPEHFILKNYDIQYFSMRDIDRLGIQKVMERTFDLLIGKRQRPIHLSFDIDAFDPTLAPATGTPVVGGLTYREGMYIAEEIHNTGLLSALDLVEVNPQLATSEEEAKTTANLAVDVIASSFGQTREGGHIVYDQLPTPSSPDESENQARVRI

[5] = molecular target: T3, Proteasome subunit beta (Trypanosoma cruzi) (UniProt O96673); assay: Trypanosoma cruzi proteasome chymotrypsin-like activity (TcProtChymo) assay.; further: in the data most compounds retested in dose-response had high values; type: functional; conditions: 9.37 µM
T3 sequence (whole entry): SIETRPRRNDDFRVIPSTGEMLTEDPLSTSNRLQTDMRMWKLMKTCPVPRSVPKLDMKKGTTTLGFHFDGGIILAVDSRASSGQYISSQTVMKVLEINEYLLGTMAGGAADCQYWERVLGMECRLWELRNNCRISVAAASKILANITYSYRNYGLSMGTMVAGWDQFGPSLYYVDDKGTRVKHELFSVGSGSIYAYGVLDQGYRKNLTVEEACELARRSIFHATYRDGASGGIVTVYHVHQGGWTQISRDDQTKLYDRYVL

Homo sapiens = organism: Homo sapiens; assay: To identify inhibition of the IFN signalling (Jak-Stat) pathway via expression of an eGFP reporter gene under the control of an IFN-stimulated response element (ISRE) containing MxA promoter.; type: functional; conditions: 30 µM
[6] = molecular target: T4, Tyrosyl-tRNA synthetase, putative (Trypanosoma cruzi (strain CL Brener)) (UniProt Q4DSP6); assay: Trypanosoma cruzi tyrosyl tRNA synthetase (TcYRS) _High Tyrosine SOP; type: functional; conditions: 30 µM; further: in the data most compounds retested in dose-response had high values
T4 sequence (whole entry): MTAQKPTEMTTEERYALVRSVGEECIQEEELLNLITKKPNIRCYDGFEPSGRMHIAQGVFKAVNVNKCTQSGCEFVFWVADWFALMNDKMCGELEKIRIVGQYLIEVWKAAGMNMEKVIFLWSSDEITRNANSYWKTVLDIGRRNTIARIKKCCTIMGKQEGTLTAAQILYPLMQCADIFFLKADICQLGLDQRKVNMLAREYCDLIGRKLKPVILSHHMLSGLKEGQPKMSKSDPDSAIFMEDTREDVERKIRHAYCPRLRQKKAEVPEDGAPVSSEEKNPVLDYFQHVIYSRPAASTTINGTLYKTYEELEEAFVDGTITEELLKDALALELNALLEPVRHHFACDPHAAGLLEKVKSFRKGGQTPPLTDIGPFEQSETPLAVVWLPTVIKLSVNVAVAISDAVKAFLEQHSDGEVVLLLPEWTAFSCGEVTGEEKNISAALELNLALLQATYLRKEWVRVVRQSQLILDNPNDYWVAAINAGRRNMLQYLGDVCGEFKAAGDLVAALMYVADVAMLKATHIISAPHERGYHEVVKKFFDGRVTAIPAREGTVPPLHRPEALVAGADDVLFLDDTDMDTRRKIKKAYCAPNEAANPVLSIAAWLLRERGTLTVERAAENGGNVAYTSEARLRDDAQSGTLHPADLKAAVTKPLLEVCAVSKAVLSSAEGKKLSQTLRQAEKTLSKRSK

[7] = molecular target: T4, Tyrosyl-tRNA synthetase, putative (Trypanosoma cruzi (strain CL Brener)); assay: Trypanosoma cruzi tyrosyl tRNA synthetase (TcYRS) SOP; type: functional; conditions: 30 µM
[8] = molecular target: Chromo domain-containing protein 1 (Saccharomyces cerevisiae (strain ATCC 204508 / S288c) (Baker's yeast)) (UniProt P32657); assay: ScCHD-1 Enzyme Inhibition Assay; type: functional; conditions: 30 µM; further: in the data most compounds retested in dose-response had high values
Sequence of Chromo domain-containing protein 1 (Saccharomyces cerevisiae (strain ATCC 204508 / S288c) (Baker's yeast)) (P32657 whole entry, the tested form may be a part): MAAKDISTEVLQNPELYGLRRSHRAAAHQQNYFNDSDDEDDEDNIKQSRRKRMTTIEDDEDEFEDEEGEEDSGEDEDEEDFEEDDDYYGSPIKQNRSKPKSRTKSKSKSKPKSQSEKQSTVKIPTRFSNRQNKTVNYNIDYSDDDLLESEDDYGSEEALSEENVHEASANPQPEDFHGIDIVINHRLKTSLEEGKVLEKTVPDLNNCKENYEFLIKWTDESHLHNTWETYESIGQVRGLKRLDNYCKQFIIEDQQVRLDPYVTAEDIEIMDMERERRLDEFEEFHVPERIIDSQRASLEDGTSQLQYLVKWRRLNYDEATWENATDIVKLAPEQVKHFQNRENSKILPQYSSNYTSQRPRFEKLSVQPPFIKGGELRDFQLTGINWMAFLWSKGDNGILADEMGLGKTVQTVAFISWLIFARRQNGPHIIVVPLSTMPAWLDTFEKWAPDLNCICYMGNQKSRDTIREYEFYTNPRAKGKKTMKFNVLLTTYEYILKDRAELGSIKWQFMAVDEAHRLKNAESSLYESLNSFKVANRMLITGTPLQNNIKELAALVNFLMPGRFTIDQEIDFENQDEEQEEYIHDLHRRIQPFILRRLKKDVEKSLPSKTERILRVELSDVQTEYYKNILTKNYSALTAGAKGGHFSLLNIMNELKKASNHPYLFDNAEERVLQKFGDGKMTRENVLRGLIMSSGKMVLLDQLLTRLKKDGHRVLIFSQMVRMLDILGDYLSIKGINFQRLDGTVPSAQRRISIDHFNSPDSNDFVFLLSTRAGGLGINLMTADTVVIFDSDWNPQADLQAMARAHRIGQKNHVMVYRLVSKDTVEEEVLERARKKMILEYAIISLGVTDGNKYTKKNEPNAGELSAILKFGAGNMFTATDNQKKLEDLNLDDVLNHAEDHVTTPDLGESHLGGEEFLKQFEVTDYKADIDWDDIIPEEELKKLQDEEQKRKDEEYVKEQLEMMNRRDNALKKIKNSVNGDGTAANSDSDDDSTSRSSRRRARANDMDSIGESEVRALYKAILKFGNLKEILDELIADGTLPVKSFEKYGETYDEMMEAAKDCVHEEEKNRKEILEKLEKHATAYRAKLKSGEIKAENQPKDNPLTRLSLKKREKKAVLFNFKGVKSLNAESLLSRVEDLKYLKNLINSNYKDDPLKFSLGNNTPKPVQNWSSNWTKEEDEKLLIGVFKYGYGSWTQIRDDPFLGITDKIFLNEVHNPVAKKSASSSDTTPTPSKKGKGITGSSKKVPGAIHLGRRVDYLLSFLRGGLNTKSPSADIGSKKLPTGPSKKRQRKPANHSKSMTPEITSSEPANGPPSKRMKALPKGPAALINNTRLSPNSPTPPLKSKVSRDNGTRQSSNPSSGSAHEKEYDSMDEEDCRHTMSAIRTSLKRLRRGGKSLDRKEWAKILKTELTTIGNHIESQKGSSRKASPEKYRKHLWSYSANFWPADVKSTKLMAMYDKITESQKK

Sequence of Protein translocase subunit SecA (Escherichia coli (strain K12)) (P10408 whole entry): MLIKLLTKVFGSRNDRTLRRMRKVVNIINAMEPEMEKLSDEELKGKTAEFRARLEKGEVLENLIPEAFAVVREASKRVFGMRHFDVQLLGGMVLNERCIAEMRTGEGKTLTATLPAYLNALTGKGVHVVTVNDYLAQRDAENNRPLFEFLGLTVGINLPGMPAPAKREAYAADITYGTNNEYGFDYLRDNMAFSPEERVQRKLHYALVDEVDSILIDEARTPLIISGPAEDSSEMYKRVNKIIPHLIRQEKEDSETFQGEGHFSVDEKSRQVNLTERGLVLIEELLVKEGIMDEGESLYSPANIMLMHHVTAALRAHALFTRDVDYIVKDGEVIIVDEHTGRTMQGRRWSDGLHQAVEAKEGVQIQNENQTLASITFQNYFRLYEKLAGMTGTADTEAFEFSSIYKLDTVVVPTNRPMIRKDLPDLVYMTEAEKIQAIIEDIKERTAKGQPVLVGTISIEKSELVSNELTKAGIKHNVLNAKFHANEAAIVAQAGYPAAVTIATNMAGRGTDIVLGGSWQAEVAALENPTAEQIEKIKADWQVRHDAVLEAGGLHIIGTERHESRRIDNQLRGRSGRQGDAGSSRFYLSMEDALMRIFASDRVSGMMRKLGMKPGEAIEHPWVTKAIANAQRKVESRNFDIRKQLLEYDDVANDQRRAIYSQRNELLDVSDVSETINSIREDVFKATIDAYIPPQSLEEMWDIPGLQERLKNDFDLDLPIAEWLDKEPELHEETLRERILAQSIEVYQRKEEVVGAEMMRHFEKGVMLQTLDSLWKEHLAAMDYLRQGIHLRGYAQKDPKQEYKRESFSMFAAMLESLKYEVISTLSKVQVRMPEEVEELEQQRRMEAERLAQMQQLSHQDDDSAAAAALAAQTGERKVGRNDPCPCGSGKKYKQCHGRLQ
Sequence of Sialic acid-binding Ig-like lectin 9 (Homo sapiens) (Q9Y336 whole entry): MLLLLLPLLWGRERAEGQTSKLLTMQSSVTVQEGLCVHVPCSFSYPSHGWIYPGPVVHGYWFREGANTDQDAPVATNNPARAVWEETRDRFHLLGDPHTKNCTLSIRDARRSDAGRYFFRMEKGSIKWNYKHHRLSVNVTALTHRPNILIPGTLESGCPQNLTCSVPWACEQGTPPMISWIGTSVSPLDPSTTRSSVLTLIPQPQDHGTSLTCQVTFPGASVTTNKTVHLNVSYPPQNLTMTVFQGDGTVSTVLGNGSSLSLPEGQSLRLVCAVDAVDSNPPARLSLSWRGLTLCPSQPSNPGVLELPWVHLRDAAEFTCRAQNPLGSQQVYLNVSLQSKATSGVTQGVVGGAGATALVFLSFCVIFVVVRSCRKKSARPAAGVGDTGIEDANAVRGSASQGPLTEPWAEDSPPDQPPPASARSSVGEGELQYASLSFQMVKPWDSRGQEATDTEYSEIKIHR

Compound	Percent Effect [1] [%]	Percent Effect [2] [%]	Percent Effect [3] [%]	Percent Effect (Trypanosoma cruzi) [%]	Percent Effect [4] [%]	Percent Effect [5] [%]	Percent Effect (Homo sapiens) [%]	Percent Effect [6] [%]	Percent Effect [7] [%]	Percent Effect [8] [%]
Cc1ccc(CCC(=O)N2CCCC(n3cncn3)C2)c(C)c1 (stereo not given)	-4.25	8	2.16	-6.02	0.444	2.63	-1.21	5.79	2.56	1.81
Cc1cc(C2CCCN2Cc2ccn(C)c(=O)c2)no1 (stereo not given)	-3.32	-10.3	3.98	9.11	1.64	8.45	4.2	3.35	8.43	-0.427
CN(C)Cc1ccc(C2CCCCN2C(=O)c2cc(C3CC3)n[nH]2)cc1 (stereo not given)	-11.5	-2.7	0.279	-2.23	-1.05	11.3	19.7	5.85	9.76	-0.312
O=C(NCCc1ccccc1)C1CCCN(c2ccc3nncn3n2)C1 (stereo not given)	-3.44	2.7	-1.4	-8.05	1.75	17.6	-5.46	5.85	7.32	-3.81
CCOc1ccc2[nH]c(=O)c(CN3CCC(O)CC3)cc2c1	-8.45	5.41	3.7	3.4	-1.75	3.77	-4.92	9.04	21.9	-0.516
COc1ccccc1NC(=O)CSC1CCc2ccccc2NC1=O (stereo not given)	-4.52	13.5	8.46	4.17	17.1	18.3	13	5.85	17.1	-4.97
Cc1nc[nH]c1CN1CCN(C(=O)c2cccs2)[C@H]2CS(=O)(=O)C[C@H]21	-6.02	2.7	2.06	-2.81	3.85	4.62	5.03	4.79	14.6	-2.09
CCn1cc(C(=O)N2CCCC(c3[nH]ncc3S(C)(=O)=O)C2)cn1 (stereo not given)	-2.25	12	-0.292	0.395	-0.443	13.1	-2.06	4.23	20	-20.4
Cc1ccccc1OCCC(=O)N1CCCC(n2cncn2)C1 (stereo not given)	-5.79	5.13	4.87	0.657	5.33	4.52	0.995	1.44	10.8	-3.4
CS(=O)(=O)NCc1cc2n(n1)CCCN(Cc1cccc(C#N)c1)C2	-4.38	8.11	22.8	7.47	10.8	13	18.6	7.98	19.5	88
Cc1nc(C(=O)N2CCc3c(nc(-c4ccncc4)[nH]c3=O)C2)cs1	-4.53	0	1.7	-2.62	3.85	11.6	5.04	5.85	9.76	-3.73
CC(C)c1nn(C)c(N2CCOCC2)c1CNCCS(C)(=O)=O	-1.81	0	0.36	1.22	4.92	-0.427	-17	0.478	1.21	1.65
COCC(=O)N1CCC2(CC1)CC(CC(=O)NC1CC1)c1ccccc12 (stereo not given)	-8.48	-1.3	3.8	-1.66	-6.88	-0.0883	-8.57	-0.526	5.13	-0.682
O=C(c1cccs1)N1CC[C@H](O)[C@@H]1Cc1ccccc1	-8.07	9.09	8.03	-0.563	0.457	0.601	23.5	0.966	7.5	-9.97
COC[C@@H]1CC[C@H]2[C@H](CCN2S(=O)(=O)c2cccc(C)c2)O1	-1.1	6.49	-6.71	-4.38	2.43	16.1	-2.75	0.526	5.13	-2.87
Cc1cnn(CC2CCCCN2Cc2cc(C)on2)c1 (stereo not given)	-1.2	10.3	3.02	-0.282	-0.82	1.45	8.23	1.44	10.8	-2.89
CN(C)CC1CN(Cc2ccc3c(c2)OCO3)Cc2nccn2C1 (stereo not given)	-10.1	-42.9	7.99	0.682	-3.64	5.56	12.4	0.526	0	-1.33
CC(C)n1[nH]c(=O)c2c1NC(=O)CC2c1ccc2ncccc2c1 (stereo not given)	-1.16	5.41	0.703	-2.62	-5.94	10.6	17.7	4.79	9.76	2.28
CN1CC(=O)N(c2ccccc2)CC12CCN(CC1CC1)C2 (stereo not given)	-2.12	-1.3	-3.04	-6.13	1.22	10.5	-3.51	-0.526	0	-0.704
Cn1cc(-c2nc(CN3CCc4c(ncn4C4CC4)C3)cs2)cn1	0.667	-2.6	12.4	3.54	-0.615	3.33	8.83	0.98	4.71	-7.98
CC(=O)N1N=C(c2ccccc2)OC1C(=O)NCCC1=CCCCC1 (stereo not given)	1.88	12	-5.04	-0.986	2.21	7.55	26.2	-1.06	5	-32.1
CCOc1c(Cl)cccc1NCc1cc(C)on1	-0.827	12.8	-8.13	-1.6	2.05	15.1	25.9	8.13	22.9	-1.3
CCc1nccn1C1CCCN(C(=O)c2csc(COC)n2)C1 (stereo not given)	-5.68	10.4	12.8	-5.78	-1.43	7.89	13.9	4.9	9.41	-5.76
